High-throughput results (PubChem BioAssay)
This is a sample that favours compounds with a hit; in the whole collection about 3.4% have one here.
Sm TGR inh: S. mansoni TGR enzyme inhibition; Q962Y6; 360,000 compounds, 3% hits; Potency, µM (highest dose often 114 µM), for the others: top-dose activity change, negative = inhibition, hits mostly inhibitors; purified TGR, DTNB reduction, TNB absorbance 405 nm; note: nearly all actives have a fitted effect of over 60% in size
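Kinetic colorimetric format: TGR-catalysed, NADPH-driven DTNB reduction monitored via TNB absorbance. Enzyme dispensed at 20 nM; compound exposure 15 min at room temperature before reaction start.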
AmpC inh no detg: AmpC beta-lactamase inhibition without detergent | Potency, µM (titrated, usually from 57.1 µM), inactives show at the highest dose activity change, negative = inhibition, actives largely listed as inhibitors | 330,000 compounds, 0.52% hits | AmpC nitrocefin hydrolysis, absorbance 480 nm, 0.0001% Triton | P00811 | AID 485341;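 note: plate controls were no compound for no effect and no enzyme for full effect; nearly all actives have a fitted effect of over 20% in size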
Target sequence (P00811 whole entry, looked up): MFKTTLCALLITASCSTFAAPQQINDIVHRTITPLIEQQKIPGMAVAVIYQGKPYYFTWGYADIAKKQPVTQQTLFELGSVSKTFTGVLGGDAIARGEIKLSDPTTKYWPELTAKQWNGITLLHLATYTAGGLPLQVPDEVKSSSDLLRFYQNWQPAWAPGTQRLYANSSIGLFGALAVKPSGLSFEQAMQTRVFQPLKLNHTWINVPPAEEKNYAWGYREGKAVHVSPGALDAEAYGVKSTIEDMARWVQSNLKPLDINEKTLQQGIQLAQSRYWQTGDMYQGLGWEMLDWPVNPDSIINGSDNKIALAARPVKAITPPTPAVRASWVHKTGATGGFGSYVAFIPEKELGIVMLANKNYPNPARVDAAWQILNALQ
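AmpC (5.3 nM in the dispensed reagent) in 20 mM phosphate pH 7.0 with 0.01% (detergent screen) or 0.0001% Triton X-100 was preincubated with compounds for 15 min at room temperature. Nitrocefin was then added from an 800 uM solution, and hydrolysis was followed at 480 nm.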
AmpC detergent: inhibitors of E. coli AmpC beta-lactamase with detergent | AmpC hydrolysis of nitrocefin, absorbance 480 nm, 0.01% Triton | Potency, µM (series often up to 114 µM), inactives show top-dose activity change, negative = inhibition, most hits filed as inhibitors | 370,000 compounds, 0.041% hits;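 note: 0% = no-compound wells and -100% = no-enzyme wells; nearly all actives have a fitted effect of over 25% in size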
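20 mM phosphate pH 7.0 + 0.01% (detergent screen) or 0.0001% Triton X-100; 5.3 nM AmpC reagent; cpd preinc 15 min RT; nitrocefin (800 uM stock) to start; A480 q20 s × 4 min; Activity was normalised to no-enzyme and no-compound control wells.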
Giardia FBPA inh: Giardia lamblia aldolase inhibition. purified Giardia FBPA. Potency, µM (highest dose often 59.6 µM), without a hit: at the highest dose activity, negative = inhibition, actives largely listed as inhibitors. A8B2U2. 290,000 compounds, 0.71% hits; note: nearly all actives have a fitted effect of over 55% in size
Target sequence (A8B2U2 whole entry, looked up): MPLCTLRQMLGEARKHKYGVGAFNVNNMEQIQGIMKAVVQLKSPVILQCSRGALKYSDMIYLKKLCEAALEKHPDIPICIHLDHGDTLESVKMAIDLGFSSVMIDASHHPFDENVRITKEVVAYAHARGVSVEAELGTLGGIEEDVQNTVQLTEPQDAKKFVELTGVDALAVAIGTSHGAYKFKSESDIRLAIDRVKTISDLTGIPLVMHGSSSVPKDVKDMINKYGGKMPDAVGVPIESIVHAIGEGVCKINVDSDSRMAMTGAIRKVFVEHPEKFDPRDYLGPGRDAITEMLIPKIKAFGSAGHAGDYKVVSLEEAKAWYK
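Giardia FBPA (40 nM reagent) was preincubated 10 min at RT with compound (up to 57.5 uM final), then substrate plus GAPDH/TPI/NAD/arsenate coupling system with diaphorase/resazurin was added; resorufin fluorescence (525/598 nm) was read after 20 min.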
RE007 growth inh: less growth of the S. pombe RE007 Vpr strain. S. pombe RE007 Vpr strain, BacTiter-Glo ATP luminescence, 24 h. Potency, µM (top dose mostly 92.2 µM), for inactives: top-dose activity change, negative = less growth, hits mostly inhibitors. 360,000 compounds, 0.21% hits. AID 651644; active = well fitted falling curve with a large enough effect; inconclusive = small, poorly fitted or top-dose-only effect; inactive = no such curve, though single readings can be large or run the other way; note: nearly all actives have a fitted effect of over 50% in size
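Fission yeast strain RE007, carrying one chromosomally integrated HIV-1 vpr copy, was seeded at OD 0.01 in PMG+AL medium with 23 nL pinned compound. After 24 h at 30 °C and 99% humidity, viability was read by BacTiter-Glo luminescence.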
Numbers without * were called inactive; ? = inconclusive; . = not tested or not shown; ! = a repeat was not active; [ ] = another dose, or the depositor's remark. Unless noted, calls come from the whole dose curve; as a rule, active = well fitted curve in the direction sought with a large enough effect; inconclusive = small, poorly fitted or top-dose-only effect, or another doubt; inactive = no such curve, though single readings can be large; an effect the other way counts as inactive or inconclusive. Unless noted, % is set by controls: 0 for no effect and ±100 for the full control effect; potency is the fitted concentration of half-maximal effect.

SMILES	Sm TGR inh	AmpC inh no detg	AmpC detergent	Giardia FBPA inh	RE007 growth inh
Cn1c(=O)c2c(ncn2CC(=O)N/N=C/C=C/c2ccco2)n(C)c1=O	11µM*	-1%	?	?	4%
CC(C)C(C(=O)O)N1C(=O)/C(=C/C=C/c2ccco2)SC1=S (centres undefined)	11µM*	-50%	?	?	-22%
Cc1c(N2C(=O)/C(=C/C3CC=CCC3)SC2=S)c(=O)n(-c2ccccc2)n1C (centres undefined)	7.9µM*	-7%	-7%	?	17%
C#CCOCCOCCOCCNc1nc(OC)nc(N2CCN(C(=O)[C@H](CCCCN)n3cc(C(N)CO)nn3)CC2)n1 (some centres undefined)	-27%	-1%	-9%	-18%	.
CN(C)NC1CCS(=O)(=O)C1 (centres undefined)	1.6µM*	-6%	3%	-21%	3%
CCN(CC)CCOC(=O)[C@@H](c1ccccc1)C1CCCCC1	.	.	.	-3%[21.7 µM]	.
Cc1ccc(CN2CCNC(=O)C2CC(=O)NCC(F)(F)F)o1 (centres undefined)	40µM*	7%	0%	-15%	0%
Cc1ccc(Nc2c(-c3ccccn3)nc3ccc(Br)cn23)cc1	5%	.	9%	.	.
O=C(c1ccco1)N1CCN(C2CC(=O)N(c3ccc(C(F)(F)F)cc3)C2=O)CC1 (centres undefined)	50µM*	108%	-4%	.	?
O=C(Nc1cccc2nsnc12)c1ccc(-c2ccc(Br)cc2)o1	35µM*	-23%	-2%	?	-12%
CCOC(=O)c1cc2c(=O)n3ccccc3nc2n(Cc2ccco2)c1=NC(=O)c1ccc(OC)cc1OC	32µM*	-13%	1%	-14%	-13%
O=[N+]([O-])c1cc([N+](=O)[O-])c2oc(-c3ccccc3)c(Br)c2c1O	1%	-45%	-5%	4%	28µM*
COc1ccc(C(CCN2CCN(c3ccccc3)CC2)c2c(O)cc(OC)cc2OC)cc1 (centres undefined)	7%	13%	-3%	-18%	-11%
CN(C(=O)c1ccc2c(c1)OCO2)C1CCS(=O)(=O)C1 (centres undefined)	1%	-12%	?	.	-10%
O=C1CC(N2CCSCC2)C(=O)N1c1cccc(Br)c1 (centres undefined)	45µM*	-14%	0%	0%	32µM*
CC(NC(=O)c1cccc(OC2CCN(C3CCN(C)CC3)CC2)c1)c1ccccc1 (centres undefined)	14µM*	19%	4%	.	-1%
O=C(O)C1=C[C@H](c2ccc3c(c2)OCO3)C[C@H](OCc2ccc(CO)cc2)O1	.	.	.	.	57%
CC1Sc2ccc(S(=O)(=O)CCC(=O)N(C)Cc3ccco3)cc2NC1=O (centres undefined)	?	-5%	3%	.	-3%
O=C(OCCc1cc2ccccc2c(=O)o1)c1ccccc1C(F)(F)F	-19%	-5%	1%	.	1%
CC1(C)S[C@@H]2[C@H](NC(=O)[C@H](N)c3ccccc3)C(=O)N2[C@H]1C(=O)O	1%	13µM*!	45µM*	?	-10%[18.4 µM]
CCOc1ccc(C2CC(c3ccccc3C)n3nc(N)nc3N2)cc1 (centres undefined)	8%	32µM*	-4%	-3%	-7%
COc1cccc(C2C=C(c3ccc(OC)cc3OC)Nc3nnnn32)c1 (centres undefined)	25µM*	-17%	-16%	-10%	-14%
CCOC(=O)C1CCCN(c2c(NCCc3ccc(Cl)cc3)c(=O)c2=O)C1 (centres undefined)	-1%	2%	3%	5%	11%
CC(=O)N1CCc2c(sc(NC(=O)CCS(=O)(=O)c3ccccc3)c2C(N)=O)C1	-2%	-6%	-3%	-8%	11%
O=C(Nc1ccc(N2CCCC2)c(Cl)c1)c1cccnc1	50µM*	84%	?	-26%	4%
SMILES	Sm TGR inh	AmpC inh no detg	AmpC detergent	Giardia FBPA inh	RE007 growth inh
COc1ccc(/C=C\C(=O)NC2CC(=O)N(c3ccccc3)C2)cc1OC (centres undefined)	4%	.	4%	.	.
COC(=O)C1=C(C)N(CCC2=CCCCC2)C(=O)C1	32µM*	-4%	1%	?	-11%
CC(=O)c1ccc(NC(=O)c2cc3sccc3n2Cc2ccc(F)cc2)cc1	5%	.	13%	.	.
O=C(N/N=C/C1=C(N2CCOCC2)C(=C\c2ccccc2)/CC1)Nc1ccccc1	-6%	-23%	1%	5%	-11%
O=C(Cn1cc2c(n1)CCCC2)NCc1ccccn1	-7%	3.5µM*	-16%	-1%	-1%
CCOc1cc(/C=C2\CN(CC)C/C(=C\c3ccc(O)c(OCC)c3)C2=O)ccc1O	40µM*	-2%	?	-20%	-4%
FC(c1nc2ccccc2[nH]1)C(F)(F)F (centres undefined)	3%	-6%	-3%	-1%	-7%
Cc1nnc(N2C(=O)c3cccc4c([N+](=O)[O-])ccc(c34)C2=O)s1	4.5µM*	-14%	5%	-25%	?
CC(C)c1ccc(NCCC(=O)c2ccc(Br)cc2)cc1	?	-14%	?	3%	-2%
Cc1cccc(-c2nc(CS(=O)CC(=O)N3CCCCC3)c(C)o2)c1 (centres undefined)	35µM*	6%	?	-1%	-18%
CCO[C@@H]1OC(C(=O)NC2CC2)=C[C@H](C(C)(C)C)[C@H]1CCCO	7%	5%	4%	3%	-10%
CN(C)S(=O)(=O)c1cccc(NC(=O)COc2nc3ccccc3nc2N2CCOCC2)c1	?	-17%	3%	-10%	14%
CCC(=O)N(Cc1ccc(S(N)(=O)=O)cc1)C1CC(=O)N(c2ccc(OC)cc2)C1=O (centres undefined)	28µM*	?	-3%	3%	-20%
Cc1cc(C(=O)COC(=O)c2ccc([N+](=O)[O-])o2)c(C)n1CC1CCCO1 (centres undefined)	35µM*	7%	2%	?	-26%
N#CC1(NC(=O)COC(=O)c2ccccc2[N+](=O)[O-])CCCCC1	-1%	-8%	-2%	.	-2%
O=S(=O)(N=C1C=CC(=NS(=O)(=O)c2ccccc2)c2ccccc21)c1ccccc1	.	.	.	.	-11%
COCC(=O)N1CCC(Oc2ccc(C(=O)NCc3csc(C(C)C)n3)cc2)CC1	-17%	34%	1%	-9%	3%
CCCCC(=O)Nc1cc(OCC)c(NC(=O)c2ccccc2[N+](=O)[O-])cc1OCC	0%	-3%	4%	7%	-6%
COc1ccc(NC(=O)Cn2c(=O)n(Cc3ccco3)c(=O)c3sc4ccccc4c32)c(OC)c1	0%	.	3%	.	.
O=C(O)/C(=C\c1ccc(-c2ccc(F)cc2)o1)c1ccccc1	18µM*	-38%	-11%	-1%	1%
O=C(c1ncn(Cc2ccccc2)c1C(=O)N1CCN(c2ccccc2)CC1)N1CCN(c2ccccc2)CC1	.	189%	.	.	-5%
